Growth data for 40 molecules are collected here from PubChem BioAssay (NCI).

Compounds without any hit were thinned out: in the full panel of roughly 83,000, 20% have a hit.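 Each cell line was grown in a 96-well plate and treated with one concentration of compound for 48 hours. Values below 10 were considered active.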 Unmarked numbers belong to inactive results. Activity calls are given as the source filed them.

The assay relates to HT29 colon. Description: NCI-60 one-dose screen, 48 h (100 = growth as untreated, 0 = no growth, -100 = all killed). The following applies: 10 µM unless noted. As for the experimental part:
Growth inhibition of the HT29 human tumor cell line is measured as a screen for anti-cancer activity. Cells are grown in 96 well plates and exposed to the test compound for 48 hours. Compounds are tested at a single concentration, which is 10^-5 M for most compounds. The reported endpoint is percent growth (GI% or GIPRCNT), where numbers from 0 - 100% represent growth inhibition, and numbers from -100% - 0 represent cell death. For example, a value of 40 represents 60% growth inhibition. A value of 0 means no net growth occurred over the course of the experiment. A value of -40 indicates 40% of cells at the beginning of the experiment died by the end of the experiment. A value of -100 means all cells are dead at the end of the experiment.
NCI-60 Human Tumor Cell Lines Screen was performed using the standard one-dose NCI protocol, which is described in more detail at https://dtp.cancer.gov/discovery_development/nci-60/default.htm.
Compounds with GIPRCNT values below 10 were considered active. Activity score was based on GIPRCNT using the following formula: […]
Score is 0 for GIPRCNT values of 100 or above, 50 for GIPRCNT values of 0, and 100 for GIPRCNT values of -100.
Regarding `N#Cc1c(-c2cccc(O)c2O)cc(-c2ccc3ccccc3c2)[nH]c1=O`, the growth was 98.2%. For `COc1cc2c(c(OC)c1OC)C(=O)CC(c1cccc(NC(=O)c3cc(NC(=O)[C@H](C)N)ccc3Cl)c1)O2` (stereo not given in full), the growth was 59.5%. Then `COc1ccc2oc(=O)c(C3(C)NC(=O)c4c(/C=C/C(=O)OC(C)(C)C)cccc4N3)cc2c1` (stereo not given), with 39.1%. `C=C1CCC2C3(C)COC(c4cc(F)cc(F)c4)OC3CCC2(C)C1CC(O)C1=CCOC1=O` (stereo not given): the growth was 27.2%. Regarding `Cc1sc2c(c1C)C(c1ccc(Cl)cc1)=N[C@@H](CC(=O)NCCCCCNC(=O)COc1ccc(C3CCC(=O)NC3=O)cc1)c1nnc(C)n1-2` (stereo not given in full), the growth is 13%. Consider `CSc1ccc(NC(=O)c2ccc3nn(/C(C#N)=C/c4ccccn4)nc3c2)cc1`, for which the growth is -86.1% (active). The same measure for `Cc1nc(Nc2ncc(C(=O)Nc3c(C)cccc3Cl)s2)cc(N2CCN(CCCNC(=O)COc3ccc(C4CCC(=O)NC4=O)cc3)CC2)n1` (stereo not given): -13.6% (active); for `CC1(C)CC[C@]2(C(=O)Nc3ccc(F)cc3)CC[C@]3(C)C(=CCC4[C@@]5(C)C[C@@H](O)[C@H](O)[C@@](C)(CO)C5CC[C@]43C)C2C1` (stereo not given in full): 5.61% (active); for `CCN(CC)c1ccc(/C=N/Nc2nc(-c3ccc(Br)cc3)cs2)c(O)c1`: 56.3%.

Regarding `Cc1ccc(C(=O)CSc2nc3ccc(C)cc3c(=O)n2-c2ccc(F)cc2)cc1`, the growth is 72.5%. Then `COc1cccc(/C=C/c2nc3ccccc3c(=O)n2CC(=O)Nc2ccc(Cl)cc2)c1`, with 64.4%; and `CC(C)(C)OC(=O)/C=C/c1cccc2c1C(=O)NC(C)(c1cc3cc(Cl)ccc3oc1=O)N2` (stereo not given), with 44.3%. Then `COc1ccc2oc3c4[nH]c5ccccc5c4c4c(c3c2c1)C(=O)N(C(=O)OC(C)(C)C)C4=O`, with -32% (active). Then `CC(=O)Nc1cccc(Nc2nc(N[C@H]3CCCc4ccccc43)c3ccccc3n2)c1`, with 104%.

For `Nc1n[nH]c2cccc(C#Cc3cccc(NC(=O)c4cccc(Cl)c4)c3)c12`, the growth was 37.8%. Then `O=C(/C=C/c1cccc(OCc2ccc(F)cc2)c1)c1nc2ccccc2[nH]1`, with -46.1% (active). The same measure for `CN1CCc2c(sc3ncnc(N/N=C/c4ccc(Cl)cc4Cl)c23)C1`: -88.4% (active). In the case of `COC1=C[C@]23CCC(=O)N2CCc2cc4c(cc2[C@@H]3[C@@H]1OC(=O)[C@H](C)O)OCO4`, the growth was 1.93% (active).

For `C=C1CC[C@@H]2[C@]3(C)COC(c4cn[nH]c4-c4ccc(OC)cc4)O[C@@H]3CC[C@@]2(C)[C@@H]1C/C=C1/C(=O)OCC1O` (stereo not given in full), the growth was -26.3% (active). Consider `COc1cc(/C=C/C(=O)c2ccccc2)ccc1Oc1nc(Nc2ccc(F)cc2)nc(N(C)C)n1`, for which the growth is 14.5%. The same measure for `Cn1cc(-c2cc3nc(-c4c[nH]c5ccc(Cl)cc45)cc(N)n3n2)c2ccccc21`: -80.7% (active); for `O=C(N/N=C/c1ccc(-c2ccc(O)cc2)o1)c1[nH]c2ccc(Br)cc2c1-c1ccccc1`: -34.8% (active); for `C=C1CCC2C3(C)COC(c4cccs4)OC3CCC2(C)C1CC(Sc1ccccc1)C1=CCOC1=O` (stereo not given): 69.4%. The same measure for `CNC(=O)c1cccc(NC(=O)c2ccc3c(c2)nnn3/C(C#N)=C/c2ccccn2)c1`: -84.4% (active). The same measure for `CC(C)c1ccc2c(N)c(C(=O)Nc3ccc(C(F)(F)F)cn3)sc2n1`: 69.5%.

With `O=C(/C=C/c1ccc(-c2ccccc2)cc1)c1nc2ccccc2n1Cc1ccc(Br)cc1`, the growth was 41.6%. Then `COc1ccc(/C=C/c2nc3ccccc3n3c(-c4ccc(Cl)cc4)nnc23)cc1`, with 102%.

For the molecule `CCCCCCCS(=O)(=O)N1CCCC(C(=O)Nc2nc3ccc(NC(=O)c4ccc(F)c(OC)c4F)cc3s2)C1` (stereo not given), the growth is 60.2%. Then `COc1cc2c3c(n(CCCN4CCC[C@@H]4CO)c(=O)c2cc1OC)-c1cc2c(cc1C3=O)OCO2`, with -95.2% (active); and `C#CCOc1cc(N(CC)CC)ccc1C(C(=O)NC(C)(C)C)N(C(=O)C1CCc2cc(F)ccc2O1)c1ccc(F)c(Cl)c1` (stereo not given), with 79%. `COc1ccc(-c2nc(SCC(C)C)nc(NCCc3c[nH]c4ccccc34)c2C#N)cc1`: the growth was 35%. Then `Cn1cc(-c2nnc(N)nc2-c2c[nH]c3ccc(F)cc23)c2cccnc21`, with 16.8%; and `CC1=C(C(=O)OCc2ccccc2)C(c2c(O)cc(O)cc2O)n2c(nc3ccccc32)N1` (stereo not given), with 38.7%; and `CCOC(=O)c1ccc(Nc2nc(NN)nc(-c3ccc(OC)cc3)c2C#N)cc1`, with 115%. Consider `CN(C)c1ccnc(CNCCSC2(c3ccccc3)c3ccccc3C=Cc3ccccc32)c1`, for which the growth is -46.4% (active).

As for `OCC1(CCCc2ccccc2)CCCN(c2nccc3ccccc23)C1` (stereo not given), the growth was 21.3%. The same measure for `CCCCCCCCc1ccc(S(=O)(=O)Nc2ccc(CC)cc2C(=O)O)cc1`: 124%. The same measure for `O=C(N=Nc1c(O)[nH]c2ccc(Cl)cc12)c1ccc2nc(-c3ccccc3)[nH]c2c1`: 57.4%. `CC(=O)Nc1ccc(-n2cnc3cc(-c4ccc(O)cc4)ccc32)cc1C(F)(F)F`: the growth was 26.3%. Then `CN(C)CCn1c2ccccc2c2nc3ccc([N+](=O)[O-])cc3nc21`, with -15.6% (active).
